The source made the active and inactive calls. How the source made its calls: active means hit-call score of the fitted dose curve at least 0.9, where 1 is the maximum; inactive means score below 0.9.
read-out: sulfotransferase 2A1 (SULT2A1), SULT2A1 (gene 6822); assay: LTEA_HepaRG_SULT2A1: Life Technologies and Expression Analysis (LTEA) Assay for sulfotransferase 2A1 (SULT2A1) using HepaRG (AID 2283531); conditions: mRNA level, 48 h; actives raise or lower the signal
Method: LTEA_HepaRG is a cell based, multiplexed-readout assay that uses HepaRG, a human liver cell line, with measurements taken at 48 hours after chemical dosing on a 96-well plate.LTEA_HepaRG_SULT2A1 is one of 102 assay component(s) measured in the LTEA HepaRG cell culture assay. It is a marker of NR mediated transport.Data from the assay component LTEA_HepaRG_SULT2A1 was analyzed into 1 endpoint. This assay endpoint, LTEA_HepaRG_SULT2A1, was analyzed with bidirectional fitting relative to DMSO as the negative control and baseline of activity. Using a type of inducible reporter, measures of mRNA induction for gain or loss-of-signal activity can be used to understand regulation of transcription factor activity. To generalize the intended target to other relatable targets, this assay endpoint is annotated to the transferase intended target family, where the subfamily is sulfotransferase.
A total of 1060 chemcials from the ToxCast library were tested in eight-point concentration-response experiments. Cell culture and cytotoxicity assays were conducted at Thermo Fisher Scientific's Custom Services facility (Madison, WI). A single lot of human HepaRG cells (Thermo Fisher Scientific, Frederick, MD) was used for the cell culture experiments. 96-well format collagen type I coated plates of human HepaRG cells were prepared using established methods. Briefly, cryopreserved HepaRG cells were thawed, plated at a density of approximately 100,000 cells/well in HepaRG Thaw, Plate, and General Purpose media (HPRG770, Thermo Fisher Scientific), and incubated for 48 hours. 0.5% DMSO was selected as vehicle control to balance the requisite need of DMSO in HepaRG cultures to maintain differentiation (for example, baseline metabolism, proportions of hepatocytes vs. cholangiocytes), while enabling further hepatic receptor pathway activation (for example, PXR and CAR) in response to chemical exposure. 48 hours after plating, the culture medium was replaced with HepaRG Serum-Free Incudtion Media. Cells were exposed to each test chemical in duplicate and maintained in CO2 incubators for another 48 hours. Chemical plates were thawed to room temperature and 200x concentrations of treatment groups were prepared. 8-point conentration-reponse curves were made with the highest exposure at 100 uM, followed by half-log dilutions, all in 0.5% DMSO. Each test plate contained variouse controls, induction positive controls (1mM phenobarbital), cytotoxicity positive controls ([…] aflatoxin B1), vehicle controls (0.5% DMSO), and total lysis controls (0.5% DMSO). Cell morphology images were taken using an Essen IncuCyte FLR automated microscope, with six 96-well plates imaged in about 24 minutes. Images were captured and exported and JPEG files. Spent culture media was transfered to black-well plates for the LDH assay, and remaining media was sorted at -80 C for later use. Cells were treated with RLT buffer and frozen until shipped for gene expression analysis. Total RNA was isolated from the cell suspension in 75 uL of Buffer RLT (Qiagen, Germantown, MD 20874) by Quintiles/Expression Analysis (Durham, NC) using a custom isolation procedure. Total RNA from each plate well was transferred to a preamplification plate. Fluidigm's 96.96 Dynamic ArrayTM (Fluidigm, Amsterdam, the Netherlands) technology was used for gene expression analyses by quantitative reverse transcription polymerase chain reaction (qRT-PCR, performed by Quintiles/Expression Analysis, Durham, NC)89. Standard TaqManTM Assays (Applied Biosystems/ThermoFisher Scientific, Foster City, CA) were used to assess the expression of 93 genes selected based on their selectivity and sensitivity to important hepatic receptors known to be modulated by environmental chemicals; importance in human hepatocyte functionality; and hepatotoxicity. […]

outcome, inactive:
O=c1ccc2ccccc2o1
O=c1c(-c2ccc(O)cc2)coc2cc(O)cc(O)c12
CCCOC(=O)c1cc(O)c(O)c(O)c1
CCCCCCCC[Si](OCC)(OCC)OCC
C[C@]12CC[C@@H]3c4ccc(O)cc4CC[C@H]3[C@@H]1CCC2=O
Cc1occc1C(=O)Nc1ccc(C(=O)N2CCC(F)(F)/C(=C\C(=O)N3CCC(N4CCCCC4)CC3)c3ccccc32)cc1
CCCCCCCCCCCCO
Cc1ccc(C(C)C)cc1
Cc1cn([C@H]2C[C@H](N=[N+]=[N-])[C@@H](CO)O2)c(=O)[nH]c1=O
OCCO
Clc1cc(Cl)c2c(c1)N=C1CCCCCN1C2
CCCCCCCCN(C)CCCCCCCC
O=CCCCC=O
CCCCCc1ccc(N)cc1
O=C=NCCCCCCN=C=O
CCO[Si](CCCNC(N)=O)(OCC)OCC
Cc1ccc2oc(CN(Cc3ccccc3)C(=O)Nc3c(F)cc(F)cc3F)c(-c3ccc(Cl)cc3)c2c1
CCN(Cc1cccc(S(=O)(=O)O)c1)c1ccc(C(=C2C=CC(=[N+](CC)Cc3cccc(S(=O)(=O)O)c3)C=C2)c2ccccc2S(=O)(=O)[O-])cc1
c1ccc2n[nH]nc2c1
O=C1c2ccccc2C(=O)N1CCc1noc(-c2ccc(CN3CCCCCC3)s2)n1
Cc1cccc2ccccc12
CCCCCCCCOc1ccc(C(=O)c2ccccc2)c(O)c1
CCOC(=O)O[C@H](C)OC(=O)c1ccc2c(c1)cc(C(=O)NC1CCN(C(C)C)CC1)n2Cc1cc(-c2ccc(Cl)s2)on1
Oc1ccccc1
CC1=CC(=O)/C(=C(/C)O)C(=O)O1
CCCCCCCCCC(=O)O

AC50, active:
CN(C)c1ccc(C(=C2C=CC(=[N+](C)C)C=C2)c2ccc(N(C)C)cc2)cc1 3.54 µM
CN(C[C@@H](CC[N+]12CCC(C3CCCCC3)(CC1)CC2)c1ccc(Cl)c(Cl)c1)C(=O)c1cc(C(F)(F)F)cc(C(F)(F)F)c1 68 µM
CC(C)(C)c1cc(/C=C2\SC(N)=NC2=O)cc(C(C)(C)C)c1O 93.6 µM
CN(C)C(=O)C1(N2CCCCC2)CCN(CC[C@@]2(c3ccc(Cl)c(Cl)c3)CN(C(=O)c3ccccc3)CCO2)CC1 23.3 µM
CCN(CC)C(=O)c1cc(S(=O)(=O)Cc2ccccc2)c(N2CCC(c3ccccc3)CC2)cc1N(CC)CCN(C)C 32.6 µM
COc1cc(C(=O)NC2CCN(C)CC2)ccc1Nc1ncc2c(n1)N(C1CCCC1)CC(F)(F)C(=O)N2C 11.6 µM
c1ccc(C[n+]2cccc3ccccc32)cc1 32.4 µM
CCN(Cc1cccnc1)C(=O)c1cccc(Cl)c1[C@]1(C)C(=O)N(Cc2ccc(OC)cc2OC)c2ccc(Cl)cc21 25.3 µM
CN1C(=O)N(c2ccccc2Br)Cc2cnc(Nc3ccc4c(c3)OCC(CO)O4)nc21 (stereo not given) 81.1 µM
CC/C(=C(/CC)c1ccc(O)cc1)c1ccc(O)cc1 93.7 µM
COc1ccc2cc(S(=O)(=O)N[C@H](CC(=O)N[C@H](Cc3ccc(CN4[C@H](C)CCC[C@@H]4C)cc3)C(=O)N(C)C(C)C)c3ccc4c(c3)OCO4)ccc2c1 75.2 µM
CC(=O)N1CCN(c2ccc(OC[C@H]3CO[C@](Cn4ccnc4)(c4ccc(Cl)cc4Cl)O3)cc2)CC1 12.2 µM
CC(C)(c1cc(Br)c(O)c(Br)c1)c1cc(Br)c(O)c(Br)c1 91.4 µM
CC(C)(C)c1csc(-c2cc3cc(OCc4ccccc4CC(=O)O)ccc3o2)n1 34 µM

— PubChem BioAssay (EPA / NIEHS)
